The results in this text go back to PubChem BioAssay (NCI).

The panel holds about 83,000 compounds, 20% with a hit somewhere; the sample as a whole holds those more often.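 Assay: single dose, 48 h. Readout: percent growth (0 = no net growth; negative = cell death). Active: <10.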 Values without a mark were called inactive. Activity calls are given as the source filed them.

Test systems include HCT-15 colon; HT29 colon; SNB-75 CNS; SNB-19 CNS; PC-3 prostate; SK-MEL-5 melanoma; UACC-62 melanoma; LOX IMVI melanoma; SK-MEL-28 melanoma.
Assay in all cases: NCI-60 one-dose screen, 48 h (100 = growth as untreated, 0 = no growth, -100 = all killed)
Holding throughout (conditions): 10 µM unless noted

With `C=C(C)[C@@H]1CC[C@]2(C(N)=O)CC[C@]3(C)[C@H](CC[C@@H]4[C@@]5(C)C/C(=C/c6ccco6)C(=O)C(C)(C)[C@@H]5CC[C@]43C)[C@@H]12`, the growth was 86.9% in the test on HCT-15 colon; 98.5% in the test with HT29 colon; 89.5% with SNB-75 CNS; 94.5% in the test on SNB-19 CNS; 75.7% in the test with PC-3 prostate; 96.5% with SK-MEL-5 melanoma. The growth in the test with UACC-62 melanoma was 80.2%; in the test with LOX IMVI melanoma it was 88.4%; in the test with SK-MEL-28 melanoma, 99.6%.

As to `O=S(=O)(Nc1ccc(Br)c(Cl)c1)c1ccc(-c2cnc(C3CC3)o2)cc1`, the growth in the test with HCT-15 colon was 20.7%; in the test on HT29 colon it was -15.3% (active); in the test on SNB-75 CNS, -5.71% (active); in the test on SNB-19 CNS it was 35%; with PC-3 prostate, 23.9%; in the test on SK-MEL-5 melanoma, 10.2%. Besides, the results for the growth in the test with LOX IMVI melanoma and with SK-MEL-28 melanoma were 43.7% and 57.9%, respectively.

With `O=C(N=Nc1c(O)[nH]c2ccccc12)c1cc(-c2ccccc2)on1`, the growth in the test on HCT-15 colon is 102%; with HT29 colon it was 104%; with SNB-75 CNS it was 53.7%; with SNB-19 CNS, 100%; in the test on PC-3 prostate it was 101%; in the test with SK-MEL-5 melanoma, 100%. Besides, the growth in the test with UACC-62 melanoma is 99.6%; with LOX IMVI melanoma, 95.9%; in the test with SK-MEL-28 melanoma, 108%.

`CC(C)(O)c1cn(CCCCN2C(=O)C(=O)c3ccccc32)nn1`: the growth was 101% in the test on HCT-15 colon; 107% in the test with HT29 colon; 68% in the test on SNB-75 CNS; 95.9% with SNB-19 CNS; 96.3% in the test on PC-3 prostate; 99.7% in the test on SK-MEL-5 melanoma. The growth in the test with UACC-62 melanoma was 98.1%; in the test on LOX IMVI melanoma it was 91.6%; in the test on SK-MEL-28 melanoma, 113%.

On to `COc1cc(/C=C/c2cc(O)c3cc(C(C)=O)c(=O)oc3c2)cc2c1O[C@]1(C)CC[C@@H](O)C(C)(C)[C@H]1C2`, for which the growth with HCT-15 colon is 14.4%; in the test on HT29 colon it was 60.5%; in the test on SNB-75 CNS, -8.02% (active); with SNB-19 CNS it was 48.1%; in the test with PC-3 prostate it was 27.4%; in the test with SK-MEL-5 melanoma it was -96.8% (active). Besides, the growth is -11.7% (active) in the test with UACC-62 melanoma, 18.8% in the test on LOX IMVI melanoma and -0.116% (active) with SK-MEL-28 melanoma.

On to `CSc1nc(NCc2ccccc2)c(C#N)c(-c2cccc([N+](=O)[O-])c2)n1`, for which the growth in the test with HCT-15 colon is 95.9%; in the test with HT29 colon it was 103%; with SNB-75 CNS it was 68.2%; in the test on SNB-19 CNS, 94.9%; with PC-3 prostate, 94.5%; in the test on SK-MEL-5 melanoma it was 100%. For the same compound, the growth in the test on UACC-62 melanoma is 79%; in the test with LOX IMVI melanoma, 92.1%; in the test on SK-MEL-28 melanoma, 102%.

`CC(C)C1=C[C@@]23CC[C@@H]4[C@](C)(CCC[C@@]4(C)C(=O)N4CCCNCC4)[C@H]2C[C@@H]1[C@H]1C(=O)CCC(=O)[C@H]13`: the growth in the test on HCT-15 colon is 97.5%; in the test on HT29 colon it was 108%; in the test with SNB-75 CNS it was 63.5%; in the test with SNB-19 CNS it was 99.5%; in the test on PC-3 prostate, 93%; in the test with SK-MEL-5 melanoma, 97.7%. The growth with UACC-62 melanoma was 98.2%; in the test on LOX IMVI melanoma, 92.1%; in the test on SK-MEL-28 melanoma, 109%.

For the compound `Cc1nc(/N=C(\N)NC(=O)Nc2cccc([N+](=O)[O-])c2)sc1C`, the growth is 30.1% in the test on HCT-15 colon; 42.8% in the test with HT29 colon; 58.3% with SNB-75 CNS; 90.1% with SNB-19 CNS; 77.1% with PC-3 prostate; 91.1% in the test on SK-MEL-5 melanoma. Moreover, the growth was 63.1% in the test on UACC-62 melanoma, 71.7% in the test with LOX IMVI melanoma and 80.5% in the test on SK-MEL-28 melanoma.

As for `O=C(/C=C/c1cccc([N+](=O)[O-])c1)c1ccc(O)c(CN2CCN(c3cc4c(cc3F)c(=O)c(C(=O)O)cn4C3CC3)CC2)c1`, the growth in the test on HCT-15 colon was -40.1% (active); with HT29 colon, -23.6% (active); with SNB-75 CNS, 31.1%; in the test with SNB-19 CNS, 47.2%; in the test on PC-3 prostate, 18.4%; in the test on SK-MEL-5 melanoma, 46.1%. Besides, the values for the growth in the test on LOX IMVI melanoma and with SK-MEL-28 melanoma were -93.5% (active) and 46.4%, respectively.

Turning to `COc1ccc(-c2cc(NC(=O)Nc3ccc4ncsc4c3)no2)cc1`, the growth is 96.5% in the test with HCT-15 colon; 97.2% with HT29 colon; 60.2% in the test on SNB-75 CNS; 92.9% with SNB-19 CNS; 92.6% with PC-3 prostate; 99.5% in the test with SK-MEL-5 melanoma. In addition, the growth in the test on UACC-62 melanoma was 95.9%; in the test with LOX IMVI melanoma, 102%; with SK-MEL-28 melanoma, 108%.

For `COc1ccc(CCNc2nc(SC)nc(-c3cccc([N+](=O)[O-])c3)c2C#N)cc1OC`, the growth in the test on HCT-15 colon was 90.9%; in the test with HT29 colon it was 93.6%; with SNB-75 CNS it was 61.8%; in the test on SNB-19 CNS, 71.9%; in the test with PC-3 prostate, 75.2%; with SK-MEL-5 melanoma, 88.2%. The growth with UACC-62 melanoma was 80.8%; with LOX IMVI melanoma, 88.6%; in the test on SK-MEL-28 melanoma it was 91.8%.

In the case of `Cc1cc(N2CCOCC2)nc(NCc2cc(Nc3ccnc4cc(Cl)ccc34)ccc2F)n1`, the growth with HCT-15 colon was -81.9% (active); with HT29 colon it was -28.5% (active); in the test with SNB-75 CNS, -20.3% (active); in the test on SNB-19 CNS, -22.9% (active); with PC-3 prostate, -30% (active); in the test on SK-MEL-5 melanoma, -98.3% (active). Moreover, the growth in the test with UACC-62 melanoma is -83.6% (active); with LOX IMVI melanoma, -68.4% (active); in the test with SK-MEL-28 melanoma, -73.1% (active).

Regarding `C=CC(=O)Nc1cccc(-c2nc(SC)nc(NCCN3CCOCC3)c2C#N)c1`, the growth is 90.1% in the test on HCT-15 colon; 89.4% in the test with HT29 colon; 44.8% with SNB-75 CNS; 88.5% with SNB-19 CNS; 92.7% with PC-3 prostate; 94.9% with SK-MEL-5 melanoma. Besides, the values for the growth with UACC-62 melanoma, in the test on LOX IMVI melanoma and with SK-MEL-28 melanoma were 86.7%, 85.5% and 114%, respectively.

On to `CSc1nc(Nc2cccc(NC(=O)/C(C#N)=C/c3c(Cl)cccc3Cl)c2)c(C#N)c(-c2cccc([N+](=O)[O-])c2)n1`, for which the growth was 28.9% in the test with HCT-15 colon; 49.2% in the test on HT29 colon; 47.5% with SNB-75 CNS; 72.5% in the test with SNB-19 CNS; 45.1% in the test with PC-3 prostate; 49.6% with SK-MEL-5 melanoma. For the same compound, the growth was 33.2% with UACC-62 melanoma, 2.43% (active) in the test on LOX IMVI melanoma and 76.7% in the test with SK-MEL-28 melanoma.
